A number with no mark means an inactive call. The source made the active and inactive calls.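 Rule for the calls: active = EC50 at or below 10 µM; inactive = EC50 above 10 µM.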

A short description of the experiment: compound autofluorescence in calcium buffer – biochemical, fluorescence, no RTF in test wells, artefact control for cardiac thin filament activator project, dose response (AID 504697).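 Note: emission near 535 nm under roughly 485 nm excitation as for IANBD.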 The following applies: compound-only fluorescence in RTF assay buffer with Ca2+ (no RTF in test wells), artifact counterscreen.
Consider `COc1ccc(/C=N/NC(=O)c2cc(OC)c(OC)c(OC)c2)cc1CN1CCc2cc(OC)c(OC)cc2C1C` (stereo unspecified), for which the EC50 is > 71.5 µM. Under `COc1ncnc2c1N=C1CC(C)(C)CC(N)=C1S2` stands 23.5 µM; under `N=c1c2c(ncn1Cc1ccco1)Oc1cc(O)ccc1C2c1ccccc1` (stereo unspecified), > 71.4 µM. In the case of `Cc1ccc(N2C(=O)C3C(C(=O)c4ccccc4)=NN(c4ccccc4)C3C2=O)cc1` (stereo unspecified), the EC50 is 33.8 µM. Turning to `COc1ccccc1-c1nnc(SCc2nc3ccccc3s2)n1C`, the EC50 is > 71.5 µM. Under `Cn1nc(-c2ccccc2)c(C(=O)Nc2ccc(C(F)(F)F)cc2)c1Cl` stands > 71.5 µM; under `O=C(Nc1nc(-c2nc3ccccc3s2)cs1)C1COc2ccccc2O1` (stereo unspecified), > 71.5 µM; under `CC(=O)Oc1ccc(NC(=O)Cc2ccccc2)c(C(=O)O)c1`, > 71.5 µM. `CCc1ccc2c(COC(=O)CNS(=O)(=O)c3ccc(NC(C)=O)cc3)cc(=O)oc2c1`: the EC50 was > 71.5 µM.

As for `COc1ccccc1C(=O)Oc1ccc2c(c1)O/C(=C\c1ccncc1)C2=O`, the EC50 is 30.9 µM. Then `COc1ccccc1NC(=O)COC(=O)c1cnc(C)cn1`, with > 71.5 µM; and `N=c1n(Cc2ccccc2)c2ccccc2n1CC(O)c1ccco1` (stereo unspecified), with > 71.5 µM. Turning to `CCC(C(=O)O)N1C(=O)/C(=C/c2cccn2C)SC1=S` (stereo unspecified), the EC50 was 35.3 µM. Under `CCOC(=O)c1cc2n(c1N)-c1ccccc1C2=O` stands 62.6 µM; under `CN1C(=O)/C(=C/C=C2\SCCN2C)OC1=S`, 15.9 µM; under `O=C(CNCc1cccs1)Nc1ccc(S(=O)(=O)N2CCCCC2)cc1`, > 71.5 µM. Under `CN1CCS/C1=C/C=C1\SC(=S)N(CC(=O)O)C1=O` stands 2.28 µM (active); under `Cc1ccc(NC(=O)COc2ccc(/C=N/NC(=O)CSCc3ccccc3)cc2)cc1`, > 71.5 µM. Under `COc1ccc(C(=O)Nn2cnc3scc(-c4cccs4)c3c2=O)c(O)c1` stands > 71.5 µM; under `CCN(CC(=O)Nc1ccccc1C(F)(F)F)C(=O)c1ccc(-n2nc(C)c(CCC(=O)OC)c2C)cc1`, > 71.5 µM.

Consider `CCOc1cc(N2CCOCC2)c(OCC)cc1NC(=O)CCS(=O)(=O)c1ccc(Cl)cc1`, for which the EC50 was > 71.5 µM. Then `CN(N=Nc1ccc([N+](=O)[O-])cc1)c1ccccc1`, with 8.06 µM (active); and `O=C(CCSc1ccccc1)N1CCN(C(=O)c2ccco2)CC1`, with > 71.5 µM. As for `NC(=O)NC(=O)COC(=O)c1cccc(NS(=O)(=O)/C=C/c2ccccc2)c1`, the EC50 was > 71.5 µM. For the compound `COc1ccc(/C=C/C(=O)NC(=S)Nc2ccc(C(=O)O)cc2)cc1`, the EC50 is > 71.5 µM.

For `O=C(Nc1ccc(Cl)c(Cl)c1)Nc1ccc([N+](=O)[O-])cn1`, the EC50 is > 71.5 µM. Then `COc1cccc(CC(NC(C)=O)C(=O)NC2CCN(c3nc(C)cc(C)c3C#N)CC2)c1OC` (stereo unspecified), with > 71.5 µM; and `COc1cc(C(=O)Oc2ccccc2/C=N/NC(=O)c2ccc(Cl)cc2)cc(OC)c1OC`, with > 71.5 µM. Under `O=c1[nH][nH]c(C(F)(F)F)c1C=NCc1ccccc1Cl` stands > 71.4 µM. Under `CCC[C@@H](CN1CCC[C@H]1CN1C(N)=NC[C@@H]1Cc1ccccc1)N1C[C@@H](Cc2ccccc2)N(CCCC2CCCC2)C1=N` stands > 71.4 µM. As to `CCOC(=O)/C(=C/C=C1\Sc2cc(OCC)c(OCC)cc2N1CC)C(C)=O`, the EC50 is 0.48 µM (active). Then `COc1ccc(OC)c(/C=C2\N=C(c3ccccc3)OC2=O)c1`, with 1.71 µM (active). In the case of `CCN(CC)CCN1C(=O)c2cccc3cc(N)cc(c23)C1=O`, the EC50 was 49.2 µM. Under `CCC(/C=C1\Oc2ccc(OC)cc2N1C)=C\c1sc2ccccc2[n+]1CCCS(=O)(=O)[O-]` stands 2.92 µM (active). Then `Cc1ccc(C(=O)Nc2ccc3c(c2)ncn3C)cc1`, with > 71.4 µM. Turning to `Cn1cnnc1Sc1nc2ccccc2nc1NS(=O)(=O)c1ccccc1`, the EC50 is > 71.5 µM.

Source of the values: PubChem BioAssay AID504697 (The Scripps Research Institute Molecular Screening Center, 2011).
